# MRP reversal – compounds reversing MRP-mediated drug resistance | H69AR cells + 2 uM doxorubicin, CellTiter-Glo, 72 h | differential viability (reversal), % at 10 µM | 85,000 compounds, 0.04% hits | AID 602;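 active = viability drop by adding the cancer drug above about 55%, with treated viability meeting a 40% cutoff, limit read from the data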;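 also: viability without doxorubicin minus viability with 2 µM doxorubicin for each compound; larger differential means the compound sensitizes cells more to doxorubicin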
# MRP-1 activ – activators of MRP-1; H69AR cells + doxorubicin, viability rescue, CellTiter-Glo; AID 799; 140,000 compounds, 0.61% hits; viability increase, % at 10 µM;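 active = viability gain under doxorubicin at or above a set limit, the compound median plus 3 SD, cut at about 4.7% in these data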;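 also: MRP-1 overexpressing cells given doxorubicin 25 µM after compound pretreatment; 18-22 h compound pretreatment then 72 h with doxorubicin before readout; 0% = doxorubicin-only wells and 100% = vehicle-treated cells without doxorubicin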
# CYP2C9 act – activators of human CYP2C9 | 96,000 compounds, 1.4% hits | recombinant CYP2C9, luciferin-H conversion, luminescence; active compounds read high; factor 1 = untreated enzyme, 0 = blocked | activation factor at 5 µM | P11712;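 active = activation factor of 2 or more for CYP2C9 at a 5 µM dose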;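 also: 0 = sulfaphenazole-blocked wells and 1 = vehicle-only wells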
# CYP2C9 inh – inhibitors of human CYP2C9 | 96,000 compounds, 20% hits | P11712 | CYP2C9 Supersomes, luciferin-H conversion, luminescence | inhibition, % at 5 µM;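 active = blocking of liver enzyme CYP2C9 beyond about 50% at 5 µM, limit read from the data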
# CYP2C19 inh – blocks human cytochrome P450 2C19; P33261; CYP2C19 Supersomes, luciferin-H EGE luminescence, 30 min; inhibition, % at 5 µM; 96,000 compounds, 21% hits;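 active = CYP2C19 inhibition above a set limit at 5 µM in the primary screen, cut at about 50% in these data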;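 also: plate controls were negative control wells for no effect and 2.5 mM tranylcypromine positive control for full effect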
# Target sequence (P33261 whole entry, looked up): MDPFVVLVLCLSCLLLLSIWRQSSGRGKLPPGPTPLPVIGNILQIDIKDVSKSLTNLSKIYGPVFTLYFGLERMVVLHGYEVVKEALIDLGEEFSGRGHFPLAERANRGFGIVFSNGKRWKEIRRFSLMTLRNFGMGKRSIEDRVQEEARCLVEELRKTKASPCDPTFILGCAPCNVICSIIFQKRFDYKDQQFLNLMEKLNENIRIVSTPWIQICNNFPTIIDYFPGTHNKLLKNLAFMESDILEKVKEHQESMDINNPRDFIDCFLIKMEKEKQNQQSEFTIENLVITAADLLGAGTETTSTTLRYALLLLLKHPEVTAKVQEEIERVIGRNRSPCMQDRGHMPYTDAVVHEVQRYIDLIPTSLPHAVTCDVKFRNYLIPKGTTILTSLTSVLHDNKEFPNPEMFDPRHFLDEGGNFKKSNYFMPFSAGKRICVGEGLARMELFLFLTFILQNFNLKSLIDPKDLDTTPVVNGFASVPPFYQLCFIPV
# CYP2C19 activ – activators of human cytochrome P450 2C19 | recombinant CYP2C19, luciferin-H EGE luminescence; active compounds read high; 0 = fully inhibited enzyme, 1 = untreated enzyme | AID 1025 | 96,000 tested, under 10 active | activation factor at 5 µM | P33261;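 active = activation factor of at least 2 at 5 µM in the primary screen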;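 also: 0 = wells with 2.5 mM tranylcypromine and 1 = vehicle-only wells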
# * marks the source's active call; other numbers are inactive results; x = no result given. A selection: hits, their analogues and other compounds. The true share with any hit is near 21%.
SMILES,MRP reversal,MRP-1 activ,CYP2C9 act,CYP2C9 inh,CYP2C19 inh,CYP2C19 activ
COC(=O)c1sccc1NC(=O)CN(C)NS(=O)(=O)c1ccc(Cl)cc1,x,-4.7,0.9,11.1,15.3,0.8
Cc1ccc(S(=O)(=O)N2c3ccccc3NC(=O)C2CC(=O)Nc2ccccc2)cc1 (stereo unspecified),-6.5,2.3,0.1,88.6*,56.9*,0.4
CCCCC1(O)CC(C(F)(F)F)=NN1C(=O)COc1ccccc1 (stereo unspecified),-15.7,0.3,x,x,x,x
Cc1cc(NS(=O)(=O)c2ccc(Nc3nc(-c4sc(NC(=O)c5ccccc5)nc4C)cs3)cc2)no1,-1.9,-1.7,0.3,75.0*,-17.5,1.2
N#C/C(=C\c1ccc(Cl)s1)C(=O)N1CCN(c2ccccc2)CC1,x,0.3,x,x,x,x
O=C1NCCCC1C(=O)N/N=C/c1ccccc1 (stereo unspecified),x,0.9,1.1,-12.7,-6.4,1.1
CCn1c(SCC(=O)NCCc2ccc(Cl)cc2)nnc1-c1cccs1,-1.3,-0.3,0.2,80.6*,77.6*,0.2
O=C(C1CCCO1)N1CCN(C(=S)Nc2ccc(Cl)c(Cl)c2)CC1 (stereo unspecified),x,-1.9,x,x,x,x
Cn1c(Cl)c(C(=O)Nc2ccc(Cl)cc2)c2ccccc21,x,-4.5,1,-1.8,19.6,0.8
CC(C)CCn1nnnc1C(C(C)C)N1CCC(C(N)=O)CC1 (stereo unspecified),13.4,-2.1,x,x,x,x
CCCCCCOC(=O)c1ccc(NC(=O)c2cc(OC)c(OC)c(OC)c2Br)cc1,x,4.9*,0.4,64.5*,44.3,0.6
COc1ccc(-c2cc(C(F)(F)F)nc(-n3ccnc3C)n2)cc1,x,-1.1,x,x,x,x
CCCCOC(=O)c1ccc(S(N)(=O)=O)o1,x,-0.1,x,x,x,x
CC1(C(=O)NC2CCCC2)CCC(=O)N1Cc1ccccc1Cl (stereo unspecified),1.4,0.8,2.3*,-125.0,14.1,0.9
CCN(CC)C(=O)c1c([N+](=O)[O-])c(C(C)(C)C)nn1C,x,0.6,x,x,x,x
Cc1ccc(NC(=O)c2ccccc2)s1,-9.4,-1.1,0.6,38.4,58.4*,0.4
Cc1ccc(-n2c(C)cc(C(=O)COC(=O)C3=NNC(=O)CC3)c2C)cc1,x,-3.2,0.5,52.4*,61.5*,0.4
O=C(OCCNc1ncc(C(F)(F)F)cc1Cl)c1ccc(S(=O)(=O)N2CCOCC2)cc1,3.0,-1.3,0.7,27.4,69.1*,0.3
CC(C)(C)c1cc(C(=O)Nc2ccccc2)ccn1,16.1,2.5,x,x,x,x
O=C1C2ON(c3ccccc3)C(c3cccnc3)C2C(=O)N1Cc1ccccc1 (stereo unspecified),8.3,-0.1,0.1,88.0*,100.4*,0
COc1ccc(S(=O)(=O)NCCc2csc(C)n2)cc1C,-3.3,-1.1,1.2,-24.4,73.8*,0.3
O=c1c2c3c(sc2nc2sc(CN4CCOCC4)cn12)CCCC3,-1.4,-0.4,0.8,20.5,2.8,1
Cc1ccc(C)c(-n2cc(-c3ccc(Cl)cc3)nc2SCC(=O)NC2CCS(=O)(=O)C2)c1 (stereo unspecified),x,-3.2,x,x,x,x
NC(=O)c1ccccc1NS(=O)(=O)c1cccs1,2.9,-0.5,1.9,-89.8,13.5,0.9
CCOC(=O)COc1ccc(S(=O)(=O)N2CCN(c3ccccc3F)CC2)cc1,0.6,-0.3,0.2,81.0*,68.0*,0.3
SMILES,MRP reversal,MRP-1 activ,CYP2C9 act,CYP2C9 inh,CYP2C19 inh,CYP2C19 activ
CC1Cc2ccccc2N1C(=O)COC(=O)CNC(=O)c1ccc(Br)o1 (stereo unspecified),x,-2.5,0.5,51.3*,66.2*,0.3
O=C1c2[nH]nc(-c3ccccc3O)c2C(c2cccc(Cl)c2)N1CC1CCCO1 (stereo unspecified),11.2,-2.4,0.1,87.6*,69.6*,0.3
CCCCOC(=O)CSc1nc(N)c(C#N)c(-c2ccc(OC)cc2)c1C#N,-7.6,-0.9,0.9,8.3,28.7,0.7
Cc1noc(C)c1COC(=O)c1cccnc1SCC(=O)Nc1ccc2c(c1)OCO2,10.1,-2.1,0.3,74.0*,28.4,0.7
COC(=O)c1[nH]c2ccc(Cl)cc2c1NC(=O)CN1CCc2cc(OC)c(OC)cc2C1,-12.1,-1.9,0.1,89.4*,86.6*,0.1
O=C1c2[nH]nc(-c3ccccc3O)c2C(c2ccc(F)cc2)N1Cc1ccco1 (stereo unspecified),-4.5,-1.4,0,97.2*,84.3*,0.2
Cc1nc(N2CCN(Cc3ccccc3)CC2)nc2c1C(=O)CC(C)C2 (stereo unspecified),3.4,0.2,0.2,76.8*,60.6*,0.4
Cc1nnc(SCc2ccc3c(c2)OCO3)s1,7.6,0.4,0.5,54.7*,69.4*,0.3
COc1cc(C2C(C(=O)c3ccco3)=C(O)C(=O)N2CCc2ccccc2)ccc1O (stereo unspecified),-8.3,-2.2,0.5,53.5*,7.1,0.9
COC(=O)c1c(Oc2nc(OC)cc(OC)n2)cccc1Oc1nc(OC)cc(OC)n1,x,-2.0,x,x,x,x
COc1ccc(CCNC(=O)C2CCCN(S(=O)(=O)c3cccc4nonc34)C2)cc1OC (stereo unspecified),6.0,-1.4,1,-1.6,26.6,0.7
Cc1ccccc1-c1noc(-c2ccc(O)cc2)n1,-44.0,-1.2,0.8,18.3,58.9*,0.4
COc1ccc(C(c2nnnn2CS(=O)(=O)c2ccc(C)cc2)N2CCN(Cc3ccccc3)CC2)cc1 (stereo unspecified),4.8,x,x,x,x,x
COc1ccc(CCC(=O)NC2=NCCS2)cc1OC,-28.9,1.2,1.7,-69.4,61.4*,0.4
C=C(C)C1CC=C(C)/C(=N/NC(=O)c2ccoc2C)C1 (stereo unspecified),x,-0.1,x,x,x,x
CCOc1cc(C(=O)OCC(=O)NCc2ccco2)cc(OCC)c1OCC,-2.8,-1.8,0.4,57.4*,58.2*,0.4
O=C(COC(=O)C1c2ccccc2Oc2ccccc21)Nc1ccc2c(c1)OCO2,-4.6,-0.5,0.4,58.1*,18.6,0.8
O=C(CCCn1c(=O)[nH]c2cc(Cl)ccc2c1=O)NCCCN1CCCC1=O,2.4,-0.2,0.9,11.6,-12.5,1.1
CCC(=O)OC1(C#CCOc2ccc(OC)cc2)CCN(C)CC1,10.9,-1.1,1.1,-8.8,65.8*,0.3
CSc1ncc(Cl)c(C(=O)Nc2ccccc2Cl)n1,x,-3.0,x,x,x,x
O=C(c1nc(-c2ccccc2)n(-c2ccccc2)n1)N1CCN(S(=O)(=O)c2ccccc2)CC1,39.5,-3.3,0.3,65.7*,11.7,0.9
COc1ccc(S(=O)(=O)Nc2c(C(=O)O)[nH]c3ccccc23)c(OC)c1,11.8,-1.4,0.4,60.6*,5.7,0.9
N#CNC1=NCN(Cc2ccccc2)CN1,-13.1,-1.8,1.1,-12.2,-7.9,1.1
CC(C)c1nc(N2CCCC2)c(C#N)c2c1CCCC2,15.1,0.7,0.5,54.6*,53.8*,0.5
